Data as given in PubChem BioAssay (NCATS).
Inconclusive results are not listed. Where a structure was tested more than once in an assay, its records may differ in their call. Active and inactive are the calls of the source. Unless noted, the call rests on the fitted dose curve; in most records, active means well fitted curve in the direction sought with a large enough effect; inconclusive means small, poorly fitted or top-dose-only effect, or another doubt; inactive means no such curve, though single readings can be large; an effect the other way counts as inactive or inconclusive.

Experiments:
MKL-2 = experiment: qHTS assay to identify novel small-molecules to repurpose for Merkel cell carcinoma treatment (AID 1296009); settings: MCC and control cell lines, CellTiter-Glo viability, 72 h; series mostly up to 46 µM; further: nearly all actives have a fitted effect of over 60% in size
Method in brief: (§1)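 Cell viability, measured as CellTiter-Glo luminescence, was normalized between DMSO and no-cell wells. The cells had been exposed to 8- or 11-point compound dilutions for 72 hr at 37 degree celsius.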

UISO = experiment: as above; settings: MCC and control cell lines, CellTiter-Glo viability, 72 h; series mostly up to 46 µM
Method in brief: as §1

WaGa = experiment: as above; settings: MCC and control cell lines, CellTiter-Glo viability, 72 h; series mostly up to 46 µM
Method in brief: as §1

C33A = experiment: Primary qHTS to identify gynecologic anti-cancer compounds using libraries of approved drugs and bioactive compounds (AID 1345084); settings: Gynecologic cancer cell panel viability, ATPlite luminescence, 48 h; series mostly up to 57.5 µM; further: on the % scale 0 is the no-effect control and ±100 the full control effect; nearly all actives have a fitted effect of over 55% in size
Method in brief: (§2)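 In this quantitative HTS, cell killing is estimated from loss of ATP-dependent luciferase light. Cells see five compound concentrations over a 48 h exposure.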

CAOV3 = experiment: as above; settings: Gynecologic cancer cell panel viability, ATPlite luminescence, 48 h; series mostly up to 57.5 µM
Method in brief: as §2

CASKI = experiment: as above; settings: Gynecologic cancer cell panel viability, ATPlite luminescence, 48 h; series mostly up to 57.5 µM
Method in brief: as §2

Es-2 = experiment: as above; settings: Gynecologic cancer cell panel viability, ATPlite luminescence, 48 h; series mostly up to 57.5 µM
Method in brief: as §2

HeLa = experiment: as above; settings: Gynecologic cancer cell panel viability, ATPlite luminescence, 48 h; series mostly up to 57.5 µM
Method in brief: as §2

Hek293T = experiment: as above; settings: Gynecologic cancer cell panel viability, ATPlite luminescence, 48 h, control line for the selectivity index; series mostly up to 57.5 µM
Method in brief: as §2

JEG-3 = experiment: as above; settings: Gynecologic cancer cell panel viability, ATPlite luminescence, 48 h; series mostly up to 57.5 µM
Method in brief: as §2

OV90 = experiment: as above; settings: Gynecologic cancer cell panel viability, ATPlite luminescence, 48 h; series mostly up to 57.5 µM
Method in brief: as §2

PA-1 = experiment: as above; settings: Gynecologic cancer cell panel viability, ATPlite luminescence, 48 h; series mostly up to 57.5 µM
Method in brief: as §2

SKOV3 = experiment: as above; settings: Gynecologic cancer cell panel viability, ATPlite luminescence, 48 h; series mostly up to 57.5 µM
Method in brief: as §2

Tov-21-G = experiment: as above; settings: Gynecologic cancer cell panel viability, ATPlite luminescence, 48 h; series mostly up to 57.5 µM
Method in brief: as §2

Tov112D = experiment: as above; settings: Gynecologic cancer cell panel viability, ATPlite luminescence, 48 h; series mostly up to 57.5 µM
Method in brief: as §2

[1] = Drug repurposing screens with cells derived from glioblastoma tumor samples (AID 1345199); settings: GBM patient neurospheres viability, ATP luminescence, 48 h; further: nearly all actives have a fitted effect of over 40% in size; further: potency means the concentration at half of the fitted maximal effect; on activity, negative = cell killing: on the % scale 0 is the no-effect control and ±100 the full control effect
Method in brief: (§3)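 Primary testing used CD133+ neurospheres from four GBM patients, seven concentrations, 48 h exposure and ATP-based viability; confirmation added three slower-growing patient lines.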

NIH3T3 = experiment: qHTS assay to identify novel small-molecules to repurpose for Merkel cell carcinoma treatment (AID 1296009); settings: MCC and control cell lines, CellTiter-Glo viability, 72 h; at 44.8 µM (top of the series) unless noted; further: nearly all actives have a fitted effect of over 60% in size
Method in brief: as §1

astro = experiment: Drug repurposing screens with cells derived from glioblastoma tumor samples (AID 1345199); settings: viability, ATP luminescence, 48 h; series mostly up to 45.9 µM; further: nearly all actives have a fitted effect of over 40% in size; further: potency means the concentration at half of the fitted maximal effect; on activity, negative = cell killing: on the % scale 0 is the no-effect control and ±100 the full control effect
Method in brief: as §3

[2] = molecular target: Nuclear receptor subfamily 1 group I member 2 (Rattus norvegicus) (UniProt Q9R1A7); experiment: qHTS assay for small molecule activators of the rat pregnane X receptor (rPXR) signaling pathway (AID 651751; call rule not given here; further: 0% is about no effect); settings: rPXR reporter cells, luciferase (One-Glo), 24 h
[3] = qHTS assay to identify inhibitors of the type 1 interferon - major histocompatibility complex class I in skeletal muscle: Counter screen cell viability and HiBit confirmation (AID 1347412); settings: iHSKM muscle cells + IFN-b, HiBiT or CellTiter-Glo, 24 h; Viability; at 45.9 µM (top of the series); further: on the % scale 0 is the no-effect control and ±100 the full control effect; nearly all actives have a fitted effect of over 60% in size
Method in brief: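 Duplicate plates, pinned identically: one read for HiBiT-tagged endogenous HLA-B luminescence, the other for ATP-content viability via CellTiter Glo. Cells were genome-engineered human myoblasts given 4 ng/ml IFN-b; compounds 12-pt, 1:3 from 46 uM final; 24 hr exposure.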

[4] = at 45.9 µM (top of the series), tumour line B
[5] = at 45.9 µM (top of the series), tumour line D
[6] = at 46.1 µM (top of the series), tumour line C
[7] = at 20 µM (top of the series), tumour line C
[8] = at 21.2 µM (top of the series), tumour line B
[9] = at 21.2 µM (top of the series), tumour line D
[10] = at 21.3 µM (top of the series), tumour line A
[11] = at 46 µM (top of the series), tumour line A

Sequence of Nuclear receptor subfamily 1 group I member 2 (Rattus norvegicus) (Q9R1A7 whole entry, looked up): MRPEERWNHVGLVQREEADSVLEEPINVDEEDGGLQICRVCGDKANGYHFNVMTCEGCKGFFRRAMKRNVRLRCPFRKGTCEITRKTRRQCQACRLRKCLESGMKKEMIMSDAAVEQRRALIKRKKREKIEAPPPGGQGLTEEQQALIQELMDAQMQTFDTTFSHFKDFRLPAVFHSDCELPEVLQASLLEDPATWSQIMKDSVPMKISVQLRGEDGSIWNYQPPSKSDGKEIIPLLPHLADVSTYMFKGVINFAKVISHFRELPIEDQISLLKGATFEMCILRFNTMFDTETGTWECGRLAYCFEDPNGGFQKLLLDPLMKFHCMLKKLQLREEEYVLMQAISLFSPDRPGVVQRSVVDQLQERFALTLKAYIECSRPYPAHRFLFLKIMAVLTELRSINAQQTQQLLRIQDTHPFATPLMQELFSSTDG

CCCCOCCOCCOCc1cc2c(cc1CCC)OCO2
active: Potency ([1]; tumour line A) 31.6 µM
inactive: Potency (MKL-2) | Potency (UISO) | Potency (WaGa) | Potency (C33A) | Potency (CAOV3) | Potency (CASKI) | Potency (Es-2) | Potency (HeLa) | Potency (Hek293T) | Potency (JEG-3) | Potency (OV90) | Potency (PA-1) | Potency (SKOV3) | Potency (Tov-21-G) | Potency (Tov112D) | activity, negative = cell killing [1, 4] -4.83% | activity, negative = cell killing [1, 5] 11.7% | activity, negative = cell killing [1, 6] -0.263% | activity, negative = cell killing ([1]; at 91.6 µM (top of the series), tumour line B) -11.5% | activity, negative = cell killing ([1]; at 91.6 µM (top of the series), tumour line D) -27.9% | activity, negative = cell killing ([1]; at 99.2 µM (top of the series), tumour line C) 13.4%

c1ccc2c(c1)CCCC2C1=NCCN1 (stereo unspecified)
inactive: Potency (MKL-2) | outcome (NIH3T3) | Potency (UISO) | Potency (WaGa) | Potency (C33A) | Potency (CAOV3) | Potency (CASKI) | Potency (Es-2) | Potency (HeLa) | Potency (Hek293T) | Potency (JEG-3) | Potency (OV90) | Potency (PA-1) | Potency (Tov-21-G) | Potency (Tov112D) | activity, negative = cell killing [1, 4] 0.679% | activity, negative = cell killing [1, 5] 3.62% | activity, negative = cell killing [1, 6] -14.8% | Potency (astro)

CC(=O)Oc1cc(C(C)C)c(OCCN(C)C)cc1C
inactive: Potency (MKL-2) | outcome (NIH3T3) | Potency (UISO) | Potency (WaGa) | Potency (C33A) | Potency (CAOV3) | Potency (CASKI) | Potency (HeLa) | Potency (Hek293T) | Potency (JEG-3) | Potency (OV90) | Potency (PA-1) | Potency (SKOV3) | Potency (Tov-21-G) | Potency (Tov112D) | activity, negative = cell killing [1, 7] -2.72% | activity, negative = cell killing [1, 8] -4.22% | activity, negative = cell killing [1, 9] -2.65% | activity, negative = cell killing [1, 10] -22.5%

CC(=O)Nc1nnc(S(N)(=O)=O)s1
inactive: Potency (MKL-2) | outcome (NIH3T3) | Potency (UISO) | Potency (WaGa) | Potency (C33A) | Potency (CAOV3) | Potency (CASKI) | Potency (Es-2) | Potency (HeLa) | Potency (Hek293T) | Potency (JEG-3) | Potency (OV90) | Potency (PA-1) | Potency (Tov-21-G) | Potency (Tov112D) | activity, negative = cell killing [1, 4] -5.69% | activity, negative = cell killing [1, 5] 0.278% | activity, negative = cell killing [1, 11] 1.18% | activity, negative = cell killing [1, 6] -27.5% | Potency (astro) | max response [2] 0.356%

CCCCNc1ccc(C(=O)OCCN(C)C)cc1
inactive: Potency (MKL-2) | outcome (NIH3T3) | Potency (UISO) | Potency (WaGa) | Potency (C33A) | Potency (CAOV3) | Potency (CASKI) | Potency (Es-2) | Potency (Hek293T) | Potency (JEG-3) | Potency (OV90) | Potency (PA-1) | Potency (SKOV3) | Potency (Tov-21-G) | Potency (Tov112D) | activity, negative = cell killing [1, 7] -9.33% | Potency (astro)
active: Potency ([1]; tumour line A) 14.1 µM

CC(=O)OCC1=C(C(=O)O)N2C(=O)[C@@H](NC(=O)Cc3cccs3)[C@H]2SC1
inactive: Potency (MKL-2) | outcome (NIH3T3) | Potency (UISO) | Potency (WaGa) | Potency (C33A) | Potency (CAOV3) | Potency (CASKI) | Potency (Es-2) | Potency (Hek293T) | Potency (JEG-3) | Potency (OV90) | Potency (PA-1) | Potency (SKOV3) | Potency (Tov-21-G) | Potency (Tov112D) | activity, negative = cell killing [1, 4] 5.86% | activity, negative = cell killing [1, 5] -7.52% | activity, negative = cell killing [1, 11] -19.9% | activity, negative = cell killing [1, 6] -19.9% | Potency (astro)

CC(C)NNC(=O)c1ccncc1
inactive: Potency (MKL-2) | outcome (NIH3T3) | Potency (UISO) | Potency (WaGa) | Potency (C33A) | Potency (CAOV3) | Potency (CASKI) | Potency (Es-2) | Potency (HeLa) | Potency (Hek293T) | Potency (JEG-3) | Potency (OV90) | Potency (PA-1) | Potency (SKOV3) | Potency (Tov-21-G) | Potency (Tov112D) | activity, negative = cell killing [1, 4] -11.9% | activity, negative = cell killing [1, 5] -16.2% | activity, negative = cell killing [1, 6] -23.6% | Potency (astro)

C[C@]12C=CC(=O)C=C1CC[C@H]1[C@@H]3C[C@@H](O)[C@](O)(C(=O)CO)[C@@]3(C)C[C@H](O)[C@@]12F
inactive: Potency (MKL-2) | outcome (NIH3T3) | Potency (UISO) | Potency (WaGa) | Potency (C33A) | Potency (CAOV3) | Potency (CASKI) | Potency (Es-2) | Potency (HeLa) | Potency (Hek293T) | Potency (JEG-3) | Potency (OV90) | Potency (PA-1) | Potency (SKOV3) | Potency (Tov-21-G) | Potency (Tov112D) | activity, negative = cell killing [1, 4] -11.4% | activity, negative = cell killing [1, 5] -6.95% | activity, negative = cell killing [1, 11] -27.1% | activity, negative = cell killing [1, 6] 7.27% | Potency (astro) | activity change, negative = inhibition [3] 8.47% | max response [2] 3.64%

FC(F)(F)c1ccccc1-n1ccnc1
inactive: Potency (MKL-2) | Potency (UISO) | Potency (WaGa) | Potency (C33A) | Potency (CAOV3) | Potency (CASKI) | Potency (Es-2) | Potency (HeLa) | Potency (Hek293T) | Potency (JEG-3) | Potency (OV90) | Potency (PA-1) | Potency (SKOV3) | Potency (Tov-21-G) | Potency (Tov112D) | activity, negative = cell killing [1, 4] -13.1% | activity, negative = cell killing [1, 5] -9.1% | activity, negative = cell killing [1, 11] -27.4% | activity, negative = cell killing [1, 6] -16.7%

C[C@@H](O)[C@H]1C(=O)N2C(C(=O)O)=C(SCCN=CN)C[C@H]12
inactive: Potency (MKL-2) | Potency (UISO) | Potency (WaGa) | Potency (C33A) | Potency (CAOV3) | Potency (CASKI) | Potency (Es-2) | Potency (HeLa) | Potency (Hek293T) | Potency (JEG-3) | Potency (OV90) | Potency (PA-1) | Potency (SKOV3) | Potency (Tov-21-G) | Potency (Tov112D) | activity, negative = cell killing [1, 7] -11.4% | activity, negative = cell killing [1, 8] -16.2% | activity, negative = cell killing [1, 9] -8.7% | activity, negative = cell killing [1, 10] -14.5%

C[N+](C)(C)CCOC(=O)CCC(=O)OCC[N+](C)(C)C
inactive: Potency (MKL-2) | outcome (NIH3T3) | Potency (UISO) | Potency (WaGa) | Potency (C33A) | Potency (CAOV3) | Potency (CASKI) | Potency (Es-2) | Potency (HeLa) | Potency (Hek293T) | Potency (JEG-3) | Potency (OV90) | Potency (PA-1) | Potency (SKOV3) | Potency (Tov-21-G) | Potency (Tov112D) | activity, negative = cell killing [1, 4] 5.74% | activity, negative = cell killing [1, 5] -9.68% | activity, negative = cell killing [1, 11] -19.2% | activity, negative = cell killing [1, 6] 9.88% | Potency (astro)
